Measured values: PubChem BioAssay (NCI)
About 83,000 compounds went through this panel and 20% of them were active in at least one assay; those are over-represented in the sample as a whole.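 Note: values are percent growth. 100 is the growth of untreated cells, values between 100 and 0 indicate rising inhibition; between -100 and 0 indicates cell death.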 Activity calls are given as the source filed them. How the source made its calls: active means growth percent below 10; inactive means the rest.

Assays:
Test in all cases: NCI-60 one-dose screen, 48 h (100 = growth as untreated, 0 = no growth, -100 = all killed)
Conditions in all cases: 10 µM unless noted
[1] = test system: HCT-15 colon
[2] = test system: HT29 colon
[3] = test system: SNB-75 CNS
[4] = test system: SNB-19 CNS
[5] = test system: U251 CNS
[6] = test system: PC-3 prostate
[7] = test system: SK-MEL-5 melanoma
[8] = test system: UACC-62 melanoma
[9] = test system: LOX IMVI melanoma
[10] = test system: SK-MEL-28 melanoma
[11] = test system: SK-MEL-2 melanoma
[12] = test system: EKVX NSCLC
[13] = test system: SN12C renal
[14] = test system: UO-31 renal
[15] = test system: TK-10 renal
[16] = test system: ACHN renal
[17] = test system: A498 renal
[18] = test system: CCRF-CEM leukemia
[19] = test system: MOLT-4 leukemia
[20] = test system: CAKI-1 renal

Measured: growth

COc1ccc2c(c1)c(CC(=O)[Se]CCC#N)c(C)n2C(=O)c1ccc(Cl)cc1
active: [1] -64.7% | [2] -31.2% | [3] -30.1% | [4] -45.2% | [5] 1.11% | [7] -73.4% | [9] -50.4% | [10] -1.32% | [11] 9.95% | [12] -82.5% | [13] -82.6% | [14] -21.7% | [15] -74.7% | [16] 5.57% | [17] -42.9% | [18] 5.22%
inactive: [6] 17.4% | [8] 41.3%

COC(=O)C[Se]C(=O)Cc1c(C)n(C(=O)c2ccc(Cl)cc2)c2ccc(OC)cc12
inactive: [1] 11.5% | [3] 73.5% | [4] 31.7% | [5] 46.2% | [6] 72.7% | [7] 44.9% | [8] 69.6% | [10] 62.8% | [11] 86.8% | [12] 15.1% | [13] 57.1% | [15] 70.6% | [16] 53.2% | [17] 70.6% | [18] 50.1% | [19] 67.1%
active: [2] 9.65% | [9] -54.9% | [14] 9.87%

COc1ccc(-n2c(SCc3n[nH]c(=S)o3)nc3ccc(Cl)cc3c2=O)cc1
inactive: [1] 93.6% | [2] 105% | [3] 95.5% | [4] 92.9% | [5] 104% | [6] 101% | [7] 93.5% | [8] 92% | [9] 101% | [10] 95.1% | [12] 98.7% | [13] 92% | [14] 93.7% | [15] 105% | [16] 97% | [20] 85.5% | [18] 98.7%

Cc1ccc(-c2nn(-c3ccccc3)cc2/C=C/C(=O)c2ccc(NC(=O)CCCCCCC(=O)NO)cc2)cc1
inactive: [1] 68% | [2] 61.4% | [3] 102% | [4] 81.9% | [5] 79.2% | [6] 74.6% | [7] 91.7% | [8] 53.3% | [9] 62.2% | [10] 89% | [12] 85.8% | [13] 73.5% | [14] 52.2% | [15] 70.2% | [16] 87.9% | [20] 58.1% | [17] 58.2% | [18] 38.8% | [19] 38.5%

COc1cc(-c2nn(C(C)(C)C)cc2-c2ccnc(NCCCNS(=O)(=O)c3ccccc3)n2)ccc1Cl
inactive: [1] 60.1% | [2] 70.3% | [3] 49.1% | [4] 97.2% | [5] 91.7% | [6] 54.8% | [7] 72.7% | [8] 78.4% | [9] 62.7% | [10] 93% | [11] 89.6% | [13] 52% | [14] 39.4% | [15] 66% | [16] 77.2% | [20] 27% | [17] 31.2% | [19] 59.6%

C#C[C@]1(O)CC[C@H]2[C@@H]3CC=C4c5sc(-c6ccc7c(c6)OCO7)nc5CC[C@]4(C)[C@H]3CC[C@@]21C
active: [2] 8.04% | [3] -3.43% | [5] -24.5% | [6] -23.7% | [8] -35.5% | [9] -40.1% | [10] -39.7%
inactive: [1] 10.5% | [4] 15.5% | [7] 50.5% | [12] 34.5% | [13] 22.3% | [14] 51.9% | [15] 13.3% | [16] 13% | [20] 44.4% | [17] 48.8% | [18] 30.6%

O=S(=O)(NCCCNc1nccc(-c2[nH]c(-c3ccccc3)nc2-c2ccc(Cl)c(O)c2)n1)c1cccc2ccccc12
active: [11] -4.81%
inactive: [1] 16.3% | [2] 38.6% | [3] 43.4% | [4] 37.8% | [5] 14.7% | [6] 26.2% | [7] 13.1% | [8] 17.4% | [9] 19.8% | [10] 29.8% | [13] 24% | [14] 20.2% | [15] 49.7% | [16] 19.6% | [20] 39.5% | [17] 71.9% | [18] 20% | [19] 18.7%

CN1c2ccccc2Sc2cc(C=C(C#N)C#N)ccc21
inactive: [1] 101% | [2] 111% | [3] 79.8% | [4] 97.6% | [5] 98% | [6] 105% | [7] 100% | [8] 46.5% | [9] 87.3% | [10] 104% | [12] 93.6% | [13] 92.7% | [14] 95.6% | [15] 111% | [16] 101% | [20] 91.8% | [18] 102% | [19] 84.8%
active: [17] -19%

COc1cc2nc(Cl)nc(Nc3cccc(C4=Nc5c(N)nc(N)nc5NC(c5ccc(Cl)cc5)C4)c3)c2cc1OC (stereo unspecified)
active: [1] -7.82% | [2] 3.99% | [5] -52.4% | [9] -52.3% | [18] 3.94%
inactive: [3] 89.9% | [4] 12.8% | [6] 62.8% | [7] 70.6% | [8] 92% | [10] 73.9% | [12] 95.3% | [13] 73.7% | [14] 89.9% | [15] 115% | [16] 102% | [20] 86.8% | [17] 99.4% | [19] 10%

COc1ccccc1-n1cc(C#N)c(N)c1C(=O)c1ccc(Br)cc1
inactive: [1] 35.1% | [2] 44.6% | [3] 74.5% | [4] 71.1% | [5] 66.8% | [6] 63.4% | [7] 77.4% | [8] 45.2% | [9] 66.2% | [10] 69% | [11] 70.4% | [13] 82.7% | [14] 73% | [15] 111% | [16] 98.9% | [20] 68.8% | [18] 68.3%

COC(=O)C(Cc1ccccc1)Nc1nc(NC(Cc2ccccc2)C(=O)OC)nc(N2CCOCC2)n1 (stereo unspecified)
inactive: [1] 106% | [2] 101% | [3] 90.5% | [4] 104% | [5] 105% | [6] 103% | [7] 98.7% | [8] 90.2% | [9] 105% | [10] 109% | [11] 111% | [13] 104% | [14] 81.2% | [15] 103% | [16] 109% | [20] 86.8% | [17] 107% | [18] 105% | [19] 101%

CC1(COc2ccc3ncc(C#Cc4cncc(C(=O)Nc5cccc(C(F)(F)F)c5)c4)n3n2)COC1
inactive: [1] 86.1% | [2] 82.1% | [3] 63% | [4] 82.8% | [5] 91.3% | [6] 95.5% | [7] 79.4% | [8] 72.9% | [9] 65.6% | [10] 86.8% | [12] 101% | [13] 61.9% | [14] 58.2% | [15] 128% | [16] 72.4% | [20] 81.7% | [18] 88.4% | [19] 84.9%

CCc1cccc2c3c(sc12)C(c1ccc(OC)cc1)C(C#N)=C(/N=C/c1ccc(Cl)cc1)O3 (stereo unspecified)
active: [2] -25.7% | [3] 3.81% | [7] 4.03% | [17] -7.61%
inactive: [1] 20.2% | [4] 30.6% | [5] 20.1% | [6] 21.1% | [8] 27.8% | [9] 38% | [10] 59.8% | [12] 47.6% | [13] 41.8% | [14] 37.8% | [15] 80.7% | [16] 43% | [20] 42.1% | [18] 16.3% | [19] 22.5%

COc1cc2oc(-c3cccc(C(=O)N[C@@H](CC(C)C)C(=O)OC(C)(C)C)c3)cc(=O)c2c(OC)c1OC
inactive: [1] 36.9% | [2] 83.7% | [3] 80.9% | [4] 78.3% | [5] 76.1% | [6] 58.4% | [7] 74.1% | [8] 51.6% | [9] 46.5% | [10] 95.9% | [11] 81.6% | [13] 57% | [14] 39.6% | [15] 95% | [16] 69.7% | [20] 53.6% | [17] 96.7% | [18] 40.2% | [19] 62.1%

COc1ccccc1NCc1cccn1Cc1ccc(F)cc1
inactive: [1] 98.3% | [2] 102% | [3] 104% | [4] 96% | [5] 98.8% | [6] 97.3% | [7] 97.4% | [8] 89.8% | [9] 97% | [10] 97.4% | [11] 106% | [13] 97.5% | [14] 75.6% | [15] 91.3% | [16] 93.3% | [20] 94% | [17] 85.9% | [18] 91.8% | [19] 94%

CCNC(=O)Oc1ccc(/C(=C(/C)c2ccccc2)c2ccc(OCCN3CCCCCC3)cc2)cc1
inactive: [4] 12.7% | [6] 13.1% | [8] 16.5% | [13] 26.4% | [15] 66.5% | [16] 18.9% | [17] 26.6%
active: [1] 3.38% | [2] -14.2% | [3] -0.681% | [5] -44.6% | [7] -94.7% | [9] -14.8% | [10] -41.8% | [11] -30% | [14] -20.3% | [20] 8.75% | [18] 7.24% | [19] 2.51%
